High-throughput results (PubChem BioAssay)
FMDV inh = antivirals against foot and mouth disease virus; FMDV antiviral cell-based qHTS; Potency, µM (series often up to 57.9 µM), usual class: inhibitors; actives 1.2% (n = 410,000); AID 1159524; calls by dose curve; tested in HEK293T cells; further: read-out not given here; nearly all actives have a fitted effect of over 45% in size
AmpC inh no detg = inhibitors of E. coli AmpC beta-lactamase without detergent; actives 0.52% (n = 330,000); AmpC nitrocefin hydrolysis, absorbance 480 nm, 0.0001% Triton; P00811; AID 485341; Potency, µM (top dose mostly 57.1 µM), usual class: inhibitors; further: nearly all actives have a fitted effect of over 20% in size
Target sequence (P00811 whole entry, looked up): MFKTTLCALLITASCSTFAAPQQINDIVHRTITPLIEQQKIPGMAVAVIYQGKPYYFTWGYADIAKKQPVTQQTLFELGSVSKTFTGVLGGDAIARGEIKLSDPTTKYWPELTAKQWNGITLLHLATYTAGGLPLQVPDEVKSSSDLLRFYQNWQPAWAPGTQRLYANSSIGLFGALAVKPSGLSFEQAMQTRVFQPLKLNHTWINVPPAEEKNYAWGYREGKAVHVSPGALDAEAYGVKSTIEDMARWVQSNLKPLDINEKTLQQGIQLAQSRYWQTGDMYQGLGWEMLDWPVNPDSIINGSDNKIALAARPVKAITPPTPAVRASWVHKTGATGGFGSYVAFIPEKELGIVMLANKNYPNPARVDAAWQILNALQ
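20 mM phosphate pH 7.0 + 0.01% (detergent screen) or 0.0001% Triton X-100; 5.3 nM AmpC reagent; cpd preinc 15 min RT; nitrocefin (800 uM stock) to start; A480 q20 s × 4 min; Activity was normalised to no-enzyme and no-compound control wells.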
HCMV antiviral = blocks human cytomegalovirus replication. HFF cells, HCMV-luciferase reporter, 72 h; hits give low values. activity change, negative = inhibition, % at 57.5 µM. actives 4.5% (n = 410,000); in the data active means activity change below about -60%; inconclusive means no clear call, values can overlap the other calls; inactive means above about -39%
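Human foreskin fibroblasts infected with luciferase-reporter HCMV at MOI 1 PFU/cell, compounds at two doses. Luciferase measured 72 h post infection; normalized to buffer-only basal and Salinomycin (10uM) controls.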
HCV inhibitor = HCV inhibition; Potency, µM (titrated, usually from 41.8 µM), hits mostly inhibitors; AID 651820; Huh7.5.1 HCVcc-Cre infection, luciferase reporter, 44 h; actives 3.4% (n = 340,000)
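Cells seeded at 1,000/well and cultured 4 h, then compounds added followed by HCVcc-Cre virus (~0.5 moi). After 44 h further culture, luciferase substrate was added, plates held 15 min at room temperature, and luminescence read for 15 sec.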
AmpC detergent = blocks E. coli AmpC beta-lactamase in detergent assay; Potency, µM (series often up to 114 µM), actives largely listed as inhibitors; actives 0.041% (n = 370,000); AID 485294; AmpC hydrolysis of nitrocefin, absorbance 480 nm, 0.01% Triton; P00811; further: nearly all actives have a fitted effect of over 25% in size
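20 mM phosphate pH 7.0 + 0.01% (detergent screen) or 0.0001% Triton X-100; 5.3 nM AmpC reagent; cpd preinc 15 min RT; nitrocefin (800 uM stock) to start; A480 q20 s × 4 min; Activity was normalised to no-enzyme and no-compound control wells.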
Large screens that a line does not name were inactive. An excerpt weighted towards active compounds, which were near 7.3% of everything screened. Unless noted, the call rests on the fitted dose curve; in most records, active means well fitted curve in the direction sought with a large enough effect; inconclusive means small, poorly fitted or top-dose-only effect, or another doubt; inactive means no such curve, though single readings can be large; an effect the other way counts as inactive or inconclusive.

O=c1c2c3c(sc2n(CCN2CCCCC2)c(=O)n1Cc1ccco1)CCCCC3	HCV inhibitor inconclusive
Cc1cccnc1-c1cccc2c1OC(CNC(=O)Cc1c(C)noc1C)C2 (stereo not given)	none (no result: AmpC inh no detg, HCMV antiviral, HCV inhibitor, AmpC detergent)
O=C(Nc1ccc(N2CCOCC2)cc1)c1cccc(S(=O)(=O)N2CCCCCC2)c1	HCMV antiviral inconclusive, HCV inhibitor inconclusive
O=C(Nc1ccc(F)cc1F)c1ccc2c(O)c(S(=O)(=O)c3ccc(Cl)cc3)c(=O)[nH]c2c1	none (no result: AmpC inh no detg, HCV inhibitor)
CCN(CC)C(=O)Cn1cc(C(=O)C(=O)N2CCN(Cc3ccc4c(c3)OCO4)CC2)c2ccccc21	none
CCCC(=O)Nc1ccc2c(c1)nc(CCN1CCN(c3ccccn3)CC1)n2C	none
Cn1c(/C(C#N)=C/C2CC=CCC2)nc2ccccc21 (stereo not given)	none (no result: FMDV inh)
CC(C)Oc1ccc(C(=O)Nc2ccc3c(c2)CCCN3C(=O)c2cccs2)cc1	FMDV inh 22.4µM, HCMV antiviral -89.3 (no result: AmpC inh no detg, HCV inhibitor)
CC1CCc2c(sc3ncnc(N4CCOCC4)c23)C1 (stereo not given)	HCMV antiviral -65.4 (no result: AmpC inh no detg)
COC(=O)c1cccc(S(=O)(=O)N(Cc2ccco2)Cc2cc3cc(OC)ccc3[nH]c2=O)c1	FMDV inh 22µM, HCV inhibitor inconclusive
COc1ccc2c(c1)nc(CN1CCN(CCO)CC1)n2C	none
Cc1oc(-c2cccc(Cl)c2)nc1CS(=O)(=O)CC(=O)NC1CCCC1	HCMV antiviral -62.1
COc1ccc(C(=O)Nc2ccc(Cl)cc2C(=O)N2CCCC(C)C2)cc1 (stereo not given)	HCMV antiviral -100, HCV inhibitor inconclusive
Cc1ccc(-n2nc3c(=O)n(CC(=O)NC(C)CCc4ccccc4)nc(C)c3c2C)cc1 (stereo not given)	FMDV inh inconclusive, HCV inhibitor 2.2µM (no result: HCMV antiviral)
CCCC(C)(C)C(=O)N1CCC1(C)C(=O)Nc1ccc2c(c1)OCCO2 (stereo not given)	HCMV antiviral -66 (no result: AmpC inh no detg, HCV inhibitor, AmpC detergent)
CCN(CC)C(=O)CSc1nc2c(sc(=S)n2CC)c(=O)n1-c1ccccc1	FMDV inh inconclusive, HCMV antiviral -71.6, AmpC detergent inconclusive
Cc1ccc(NC(=O)C2COc3ccccc3O2)cc1S(=O)(=O)N1CCCCC1 (stereo not given)	FMDV inh inconclusive, HCMV antiviral inconclusive, HCV inhibitor 11µM
COc1ccccc1OCC(=O)NNC(=O)C1CCN(c2ncnc3sc(C)c(C)c23)CC1	FMDV inh 17.8µM, HCV inhibitor 11.2µM
Cc1ccc(Sc2ncnc3onc(C)c23)c(C)c1	none
O=C(Cn1c(=O)n(CCCS(=O)(=O)C2CCCCC2)c(=O)c2ccccc21)Nc1ccccc1F	AmpC detergent inconclusive (no result: AmpC inh no detg, HCV inhibitor)
Cc1cccc(OCCn2c(-c3ccc(Cl)cc3)nc3ccccc3c2=O)c1C	none (no result: AmpC inh no detg, HCV inhibitor)
COc1ccc(CNC(=O)Cn2c(=O)c3cccn3c3cccnc32)cc1	none (no result: AmpC inh no detg, HCV inhibitor)
CC1CC(C)CN(S(=O)(=O)c2ccc(Oc3ccc([N+](=O)[O-])cc3)cc2)C1 (stereo not given)	FMDV inh inconclusive, HCMV antiviral -72, HCV inhibitor inconclusive
CCCn1c2ccccc2c2cnn(CC(=O)NCCCN3CCN(c4ccccc4)CC3)c(=O)c21	HCV inhibitor 11µM
COc1cccc(/C=N/NC(=O)c2c(C)nc3ccc(Cl)cn23)c1O	HCMV antiviral -99.2, HCV inhibitor 2.51µM
Cc1ccc(N(CCC#N)C(=O)CCl)cc1C	FMDV inh 28µM, HCMV antiviral -100, HCV inhibitor 10µM
Cc1ccc(NC(=O)C2CCN(S(=O)(=O)c3ccc4c(c3)OCCCO4)CC2)nc1	FMDV inh inconclusive, HCMV antiviral -63, HCV inhibitor inconclusive
Cc1c(NC(=O)c2ccc(Cl)c([N+](=O)[O-])c2)cccc1-n1cnnn1	HCV inhibitor 11µM (no result: AmpC detergent)
Cc1ccc(NC(=O)Nc2nnc(SCC(=O)N3CCCCC3)s2)cc1	HCMV antiviral -87 (no result: AmpC inh no detg, HCV inhibitor)
COc1ccc(CNCCC(c2ccc(OC)cc2)c2ccccc2OC)cc1 (stereo not given)	HCMV antiviral inconclusive, HCV inhibitor inconclusive
Cc1cc(CNC(=O)[C@H]2C[C@@H]2[C@H](NP(=O)(c2ccccc2)c2ccccc2)c2ccccc2)nn1C	HCMV antiviral -90.8
CCc1cc(=O)oc2cc(C)cc(OCC(=O)NCCc3c[nH]c4ccccc34)c12	FMDV inh inconclusive, HCV inhibitor 2.24µM, AmpC detergent inconclusive
O=C(CSc1ccccc1Cl)N1CCOCC1	none
COc1ccccc1C(=O)OCCc1ccccc1	HCMV antiviral -100 (no result: AmpC inh no detg, AmpC detergent)
C[C@@H]1CN([C@@H](C)CO)C(=O)c2cccc(NC(=O)C3CCCCC3)c2O[C@@H]1CN(C)C(=O)NC1CCCCC1	none (no result: AmpC detergent)
CC1(C(=O)Nc2ccc3c(c2)OCCO3)CSCC(=O)N1C1CC1 (stereo not given)	none (no result: AmpC inh no detg, HCV inhibitor, AmpC detergent)
Cc1[nH]n(-c2ncc(-c3ccccc3)s2)c(=O)c1C(c1ccc(Br)cc1)C(C#N)C#N (stereo not given)	FMDV inh 28µM
CCCn1c2ccccc2c2cnn(CC(=O)NCCCN3CCCC(C)C3)c(=O)c21 (stereo not given)	HCMV antiviral -65, HCV inhibitor inconclusive
Cc1ccsc1C(=O)N(Cc1cc2ccc(F)cc2nc1N1CCC(O)CC1)CC1CCCO1 (stereo not given)	none (no result: AmpC inh no detg, HCMV antiviral, HCV inhibitor, AmpC detergent)
COc1ccc(/C=C/C(=O)NCCCN2CCCC2)cc1	HCMV antiviral -103, AmpC detergent inconclusive
O=C(OCc1cc(=O)n2cc(Br)ccc2n1)C1COc2ccccc2O1 (stereo not given)	HCMV antiviral -65, AmpC detergent inconclusive
COc1ccc(CN2C(=O)C(n3cccc3)c3cc(OC)ccc32)cc1 (stereo not given)	none (no result: FMDV inh, AmpC inh no detg, HCV inhibitor, AmpC detergent)
CCOC(=O)c1c(NC(=O)c2cccs2)sc(C)c1CC	HCV inhibitor 8.9µM, AmpC detergent inconclusive
Cc1ccc(NC(=S)NCCc2ccc(F)cc2)c(C)c1	HCMV antiviral inconclusive, AmpC detergent inconclusive
Cc1nn(S(=O)(=O)c2ccc(Cl)cc2)c(C)c1S(=O)(=O)N1CCCCCC1	FMDV inh inconclusive (no result: AmpC inh no detg, HCV inhibitor)
COc1ccc(NC(=O)C2Cc3c(-c4cccc(C(N)=O)c4)ccnc3O2)cc1OC (stereo not given)	none (no result: AmpC inh no detg, HCV inhibitor, AmpC detergent)
CCc1ccccc1NC(=O)CSc1ccsc1[N+](=O)[O-]	FMDV inh inconclusive, AmpC inh no detg inconclusive, HCMV antiviral -66, HCV inhibitor inconclusive
O=C(O)/C=C/c1ccc2ccccc2n1	none (no result: FMDV inh)
COc1ccccc1CNC(=O)c1cnn(-c2nccc(-c3cccs3)n2)c1C	none (no result: AmpC inh no detg, HCMV antiviral, HCV inhibitor, AmpC detergent)
CCCCCCCCN1C(=O)[C@H](CC(=O)NCC23CC4CC(CC(C4)C2)C3)C[C@@]2(C(=O)OCC)CCCC=C12	FMDV inh inconclusive (no result: AmpC inh no detg, HCV inhibitor, AmpC detergent)
OCC1CCCN(c2nc3cc4c(cc3cc2CNCc2cccc(C(F)(F)F)c2)OCO4)C1 (stereo not given)	none (no result: AmpC inh no detg, HCMV antiviral, HCV inhibitor, AmpC detergent)
C=CCn1c(SCc2ccc(C#N)cc2)nnc1-c1cccc(OC)c1	HCMV antiviral -64.2
COc1ccc(/C(N)=N/OC(=O)c2cccc([N+](=O)[O-])c2C)cc1	HCV inhibitor inconclusive
Cc1ccccc1-c1nc(CN2CCC(C(=O)NCCN3CCOCC3)CC2)c(C)o1	none
Cc1noc(C)c1COC(=O)c1cc(C)n(-c2ccccc2)c1C	HCV inhibitor 10µM
O=C(Nc1ccccn1)c1cc(-c2cccc(Cl)c2)nc2ccccc12	HCMV antiviral -71.3, HCV inhibitor 15.8µM
COc1cccc(-c2nc3ccc([N+](=O)[O-])cc3o2)c1	HCMV antiviral -79
Cc1cccc(/C=N/NC(=O)Cc2ccc(Cl)cc2)c1O	HCMV antiviral -89.3, HCV inhibitor 12.6µM
CCCCCN1C(C(=O)c2ccccc2)=C(NC(=O)c2ccc(C)cc2)c2ccccc2S1(=O)=O	none (no result: AmpC inh no detg, HCV inhibitor)
FC(F)(F)c1cnc(N2CCCN(C(=S)Nc3ccccc3)CC2)c(Cl)c1	FMDV inh inconclusive, HCMV antiviral -85, HCV inhibitor inconclusive
